TROY signal inh: inhibitors of TROY-dependent NF-kB signaling; Q293 LMP1-TROYcd NF-kB luciferase reporter, 4 h; actives 0.98% (n = 360,000); AID 1347056; inhibition, % at 10 µM;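 active = compounds whose plate-normalised and pattern-corrected inhibition of the luciferase reporter signal at the single screening dose is 50% or more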
LGR2 inh: inhibitors of bursicon-induced Drosophila LGR2 receptor cAMP signaling. AID 720647. inhibition, % at 9.99 µM. HEK293 LGR2, CRE-luciferase, bursicon-stimulated, 4 h. actives 0.35% (n = 380,000);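 active = drop in luminescence signal, shown as inhibition above about 50% in the replicate tests, limit read from the data, passing the limit was not always enough; inconclusive = probably only some replicates passing the limit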;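 note: agonist challenge used bursicon conditioned medium at about half maximal strength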
EBV LMP1 NFkB: Epstein-Barr LMP1 NF-kappaB reporter inhibition; LMP1-induced NF-kappaB luciferase reporter cells, luminescence; inhibition, % at 12.5 µM; actives 0.69% (n = 350,000); AID 504558; in the data active = inhibition above about 41%; inconclusive = no clear call, values can overlap the other calls
PAX8 reporter: PAX8 transcriptional activity inhibition; inhibition, % at 12.6 µM; actives 1.2% (n = 360,000); RMG-I TPO-luciferase reporter, SteadyGlo, 24 h; AID 652154;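 active = mean replicate inhibition at least 60% with every replicate also reaching 60%; inconclusive = only one of the two criteria is met; inactive = mean below 60% and not all replicates reaching 60%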;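 note: luciferase light reporting Pax8 driven TPO promoter activity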
TWEAK Fn14 block: blocks TWEAK-Fn14 interaction in a reporter cell assay. TWEAK-stimulated Fn14 reporter cells, luciferase luminescence, 8 h. inhibition, % at 10 µM. actives 2% (n = 360,000); in the data active = inhibition above about 50%
EWS-Fli inh: EWS/Fli transcriptional activity inhibition | AID 651661 | A673 NR0B1-luciferase reporter, viability-normalised | actives 0.67% (n = 350,000) | inhibition, % at 12.6 µM;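 active = mean inhibition of at least 50% after viability correction, with every replicate also passing that limit; inconclusive = mean reaches 50% but only one of two replicates passes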;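 note: firefly luciferase signal divided by Alamar Blue viability fluorescence both relative to DMSO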
Hits are given with their value; - = inactive; ? = inconclusive; . = no result given. An excerpt weighted towards active compounds, which were near 3.2% of everything screened.

SMILES	TROY signal inh	LGR2 inh	EBV LMP1 NFkB	PAX8 reporter	TWEAK Fn14 block	EWS-Fli inh
OCc1cn(-c2ccccc2)nc1-c1ccc(-c2nn(-c3ccccc3)cc2CO)cc1	-	-	-	.	52	.
COCC(=O)N1CCCCN2[C@H](CO)[C@H](c3ccc(C#Cc4ccccc4)cc3)[C@H]2C1	.	-	.	-	.	-
O=C(NC1CCCCC1)N[C@H]1CC[C@H](CCNS(=O)(=O)c2ccccc2)O[C@@H]1CO	.	-	.	-	.	-
CC(C)NC(=O)N1CCCCN2[C@H](CO)[C@H](c3ccc(C#Cc4ccccc4)cc3)[C@H]2C1	.	-	.	-	.	-
C[C@@H]1CN([C@H](C)CO)C(=O)c2cc(C#Cc3ccccc3)cnc2O[C@H]1CN(C)C(=O)c1ccccc1	.	-	.	-	.	-
CN1C(=O)c2cc(NC(=O)C3CC3)ccc2OC[C@H]2O[C@H](CC(=O)NC3CCC3)CC[C@H]21	.	-	.	-	.	-
C[C@@H]1CN([C@H](C)CO)C(=O)c2cc(NS(=O)(=O)c3ccc(Cl)cc3)ccc2O[C@@H](C)CCCCO[C@@H]1CN(C)Cc1ccccc1	.	-	.	112	.	-
O=C(Nc1ccc2c(c1)[C@H]1C[C@H](CC(=O)N3CCCCC3)O[C@@H](CO)[C@H]1O2)c1ccc2c(c1)OCO2	.	-	.	-	.	-
C[C@@H]1CN([C@H](C)CO)C(=O)c2cc(NS(=O)(=O)c3ccc(F)cc3)ccc2O[C@@H](C)CCCCO[C@H]1CN(C)Cc1ccccc1	.	-	.	77	.	-
C[C@@H]1CN([C@@H](C)CO)C(=O)c2cccc(NS(=O)(=O)c3ccc(Cl)cc3)c2O[C@H]1CN(C)C(=O)Nc1ccc2c(c1)OCO2	.	-	.	-	.	-
C[C@H](CO)N1C[C@H](C)[C@H](CN(C)C(=O)CCCN(C)C)OCCCC[C@H](C)Oc2ccc(NC(=O)Nc3ccccc3)cc2C1=O	.	-	.	-	.	-
Cc1c(C=NNc2ccccc2)[nH]c(=O)[nH]c1=O	-	-	-	-	-	-
N#C[C@H]1[C@H](c2ccc(C#CCC3CCCC3)cc2)[C@H](CO)N1C(=O)CN1CCOCC1	.	-	.	-	.	-
COc1ccc(-c2nc(CSCC(=O)NCc3ccco3)c(C)o2)cc1	-	.	-	.	69	.
CN(C)CCCN(C(=O)CCSc1ccccc1)c1nc2cc3c(cc2s1)OCO3	-	-	-	-	-	-
Cc1ccc(S(=O)(=O)N(C)C[C@H]2OCCCC[C@@H](C)Oc3ccc(NC(=O)Nc4c(C)noc4C)cc3C(=O)N([C@H](C)CO)C[C@H]2C)cc1	.	-	.	-	.	-
O=C1c2ccccc2C(=O)N1C1CCN(Cc2cccc(OCCO)c2)CC1	.	.	.	-	.	-
COc1cccc(-c2ccc3c(c2)[C@@H]2[C@@H](CCN2C(=O)C2CCOCC2)[C@H](CO)N3)c1	.	-	.	-	.	-
COc1ccc(OC(=O)N2C/C(=C/c3ccccc3)C(=O)/C(=C\c3ccccc3)C2)cc1	-	?	-	-	90	-
CC=Cc1ccc2n(c1=O)C[C@H]1[C@H](CO)[C@@H](C(=O)NCCC)[C@@H]2N1CC1CCCC1 (mixture of isomers)	.	-	.	.	.	-
COc1cc2cc(-c3ccc(OC)c(OC)c3C)nc(N)c2cc1OC	-	-	.	71	-	52
CC(C)CC#Cc1ccc2c(c1)O[C@H](CN(C)S(=O)(=O)c1ccc(F)cc1)[C@H](C)CN([C@H](C)CO)S2(=O)=O	.	-	.	99	.	-
COc1ccc(-c2cn(CC[C@@H]3CC[C@@H](NC(=O)Cc4ccccn4)[C@H](CO)O3)nn2)cc1	.	-	.	-	.	-
Cc1ccc2c(c1)[C@H]1[C@H](CO2)[C@H](c2ccccc2)[C@]2(C)C(=O)Nc3ccccc3C(=O)N12	-	-	-	-	-	56.6
CN(C(=O)COC(=O)/C=C/c1ccc2ccccc2n1)c1c(N)n(Cc2ccccc2)c(=O)[nH]c1=O	-	-	-	86.1	-	-
SMILES	TROY signal inh	LGR2 inh	EBV LMP1 NFkB	PAX8 reporter	TWEAK Fn14 block	EWS-Fli inh
COc1ccccc1-c1noc(-c2cccs2)n1	-	-	-	.	-	-
COCCn1c(C)cc(C(=O)COC(=O)c2ccc(Br)o2)c1C	55	-	-	-	55	-
O=C(Nc1nc2ccccc2s1)c1ccc(N2CCCCC2)c([N+](=O)[O-])c1	-	.	-	-	81	-
COc1ccc(S(=O)(=O)N2C[C@H](O)COC[C@H]3O[C@H](CC(=O)N[C@H]4CCN(Cc5ccccc5)C4)CC[C@@H]32)cc1	.	-	.	-	.	-
O=c1cc(-c2ccccc2)oc2ccc(Br)cc12	-	-	-	-	-	-
CN1C(=O)c2cc(NC(=O)c3ccc(F)cc3)ccc2OC[C@H]2O[C@@H](CC(=O)NCC3CCCCC3)CC[C@H]21	.	-	.	-	.	-
C[C@@H]1CN([C@H](C)CO)S(=O)(=O)c2ccc(-c3cccc(F)c3)cc2O[C@@H]1CN(C)S(C)(=O)=O	.	-	.	-	.	-
CCOC(=O)C1=C(C)N(C)C(=O)NC1c1ccccc1OC (stereo not given)	-	.	40	.	-	.
C[C@@H]1CCCCO[C@@H](CN(C)S(C)(=O)=O)[C@H](C)CN([C@@H](C)CO)C(=O)c2cc(NC(=O)Cc3ccccc3)ccc2O1	.	-	.	-	.	-
C[C@H]1CCCCO[C@@H](CN(C)Cc2ccccc2)[C@@H](C)CN([C@@H](C)CO)C(=O)c2cc(NC(=O)Nc3ccc(C(F)(F)F)cc3)ccc2O1	.	-	.	108	.	-
COc1ccc(OC)c(S(=O)(=O)Nc2cc3c4c(c2)CCC(=O)N4CCC3)c1	-	-	-	-	-	-
CCC1(O)CC2CN(CCc3c([nH]c4ccccc34)C(C(=O)OC)(c3cc4c(cc3OC)N(C=O)C3C(O)(C(=O)OC)C(OC(C)=O)C5(CC)C=CCN6CCC43C65)C2)C1 (stereo not given)	-	-	-	83	-	-
O=C(CNS(=O)(=O)c1ccc(Br)cc1Cl)OCC(=O)c1ccc[nH]1	-	-	-	-	-	-
C[C@@H]1CCCCO[C@H](CN(C)Cc2ccc(C(F)(F)F)cc2)[C@@H](C)CN([C@H](C)CO)C(=O)c2cc(NC(=O)Nc3ccc4c(c3)OCO4)ccc2O1	.	-	.	-	.	-
O=C(CSc1nc2ccccc2o1)Nc1nc2c(s1)CCCC2	-	-	-	-	89.4	-
Cc1cc(C)c(-c2csc(NC(=O)/C=C/c3cccs3)n2)c(C)c1	-	-	-	-	69	.
COc1ccc(CN(C)C[C@H]2Oc3ccc(NS(=O)(=O)c4ccc(C)cc4)cc3C(=O)N([C@@H](C)CO)C[C@@H]2C)cc1	.	-	.	-	.	-
CN(Cc1cccc(F)c1)C(=O)CN1CCN(S(=O)(=O)c2ccc3c(c2)OCCCO3)CC1	-	-	-	-	-	-
COc1cc(S(=O)(=O)NCc2cccnc2)c(OC)cc1Br	50	.	-	-	-	.

Bioassay records as filed in PubChem BioAssay.
